{"source": "the supplement of paper PMC10515830", "settings_in_all_cases": "10 µM; exposure time 6 h", "key": {"[1]": {"system": "Danio rerio larvae (5 dpf)", "assay": "difference in excitability vs DMSO (percentage points); higher = more excitable than DMSO", "method_in_brief": "(§1)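 Wild-type 5 dpf zebrafish larvae in 96-well plates were given 100 µL egg water containing library compound at 10 µM final for 6 h. After 3 h of exposure, plates at 28.5 ℃ were photographed every 6 s during a 3-h programme of moving lines and 100 ms, 400Hz tones. Z-LaP Tracker (a DeepLabCut model) quantified each behaviour, averaged over 48 larvae per compound. Values are the compound mean minus the DMSO-vehicle control, in percentage points.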"}, "[2]": {"system": "Danio rerio larvae (5 dpf)", "assay": "difference in startle response vs DMSO (percentage points); higher = stronger startle than DMSO", "method_in_brief": "as §1"}, "[3]": {"system": "Danio rerio larvae (5 dpf)", "assay": "difference in activity during first hour vs DMSO (percentage points); higher = more activity than DMSO", "method_in_brief": "as §1"}, "[4]": {"system": "Danio rerio larvae (5 dpf)", "assay": "difference in habituation to acoustic stimuli vs DMSO (percentage points); higher = more habituation than DMSO", "method_in_brief": "as §1"}, "[5]": {"system": "Danio rerio larvae (5 dpf)", "assay": "difference in combined optomotor response to red, green and blue moving lines vs DMSO (percentage points); higher = stronger optomotor response than DMSO", "method_in_brief": "as §1"}}, "note": "Structures can show the parent of a compound that is named as a salt.", "data": [{"smiles": "CCCCCCCCCCCCCCCC(=O)OC/C=C(C)/C=C/C=C(C)/C=C/C1=C(C)CCCC1(C)C", "note": "[Retinyl Palmitate]", "values": [{"measurement": "difference in excitability", "setting": "[1]", "value": 6.81}, {"measurement": "difference in startle response", "setting": "[2]", "value": 5.22}, {"measurement": "difference in activity during first hour", "setting": "[3]", "value": 3.08}, {"measurement": "difference in habituation to acoustic stimuli", "setting": "[4]", "value": 2.4}, {"measurement": "difference", "setting": "[5]", "value": -4.44}]}, {"smiles": "CC(C)N1CCN(c2ccc(OCC3COC(Cn4cncn4)(c4ccc(Cl)cc4Cl)O3)cc2)CC1", "note": "(stereo not given) [Terconazole]", "values": [{"measurement": "difference in excitability", "setting": "[1]", "value": 18}, {"measurement": "difference in startle response", "setting": "[2]", "value": -1.46}, {"measurement": "difference in activity during first hour", "setting": "[3]", "value": 2.36}, {"measurement": "difference in habituation to acoustic stimuli", "setting": "[4]", "value": -6.11}, {"measurement": "difference", "setting": "[5]", "value": 0.243}]}, {"smiles": "CCCCc1nc(Cl)c(CO)n1Cc1ccc(-c2ccccc2-c2nnn[nH]2)cc1", "note": "[Losartan (potassium salt)]", "values": [{"measurement": "difference in excitability", "setting": "[1]", "value": 3.08}, {"measurement": "difference in startle response", "setting": "[2]", "value": 0.6}, {"measurement": "difference in activity during first hour", "setting": "[3]", "value": 6.85}, {"measurement": "difference in habituation to acoustic stimuli", "setting": "[4]", "value": -4.35}, {"measurement": "difference", "setting": "[5]", "value": -1.12}]}, {"smiles": "CC(CN(C)C)CN1c2ccccc2CCc2ccccc21", "note": "(stereo not given) [Trimipramine (maleate)]", "values": [{"measurement": "difference in excitability", "setting": "[1]", "value": 12.5}, {"measurement": "difference in startle response", "setting": "[2]", "value": -3.72}, {"measurement": "difference in activity during first hour", "setting": "[3]", "value": -0.632}, {"measurement": "difference in habituation to acoustic stimuli", "setting": "[4]", "value": -5.79}, {"measurement": "difference", "setting": "[5]", "value": 0.935}]}, {"smiles": "CCS(=O)(=O)CCn1c([N+](=O)[O-])cnc1C", "note": "[Tinidazole]", "values": [{"measurement": "difference in excitability", "setting": "[1]", "value": 0.787}, {"measurement": "difference in startle response", "setting": "[2]", "value": 3.72}, {"measurement": "difference in activity during first hour", "setting": "[3]", "value": 7.24}, {"measurement": "difference in habituation to acoustic stimuli", "setting": "[4]", "value": 0.838}, {"measurement": "difference", "setting": "[5]", "value": 7.16}]}, {"smiles": "COc1cc2nc(N3CCN(C(=O)C4COc5ccccc5O4)CC3)nc(N)c2cc1OC", "note": "(stereo not given) [Doxazosin (mesylate)]", "values": [{"measurement": "difference in excitability", "setting": "[1]", "value": 25}, {"measurement": "difference in startle response", "setting": "[2]", "value": 8.69}, {"measurement": "difference in activity during first hour", "setting": "[3]", "value": 7.65}, {"measurement": "difference in habituation to acoustic stimuli", "setting": "[4]", "value": -8.22}, {"measurement": "difference", "setting": "[5]", "value": -5.73}]}, {"smiles": "CC(=O)O[C@]1(C(C)=O)CC[C@H]2[C@@H]3C=C(C)C4=CC(=O)CC[C@]4(C)[C@H]3CC[C@@]21C", "note": "[Megestryl Acetate]", "values": [{"measurement": "difference in excitability", "setting": "[1]", "value": 20.8}, {"measurement": "difference in startle response", "setting": "[2]", "value": -4.3}, {"measurement": "difference in activity during first hour", "setting": "[3]", "value": 4.4}, {"measurement": "difference in habituation to acoustic stimuli", "setting": "[4]", "value": -8.79}, {"measurement": "difference", "setting": "[5]", "value": -10.8}]}, {"smiles": "O=C(O)CCCc1ccccc1", "note": "[Sodium 4-Phenylbutyrate]", "values": [{"measurement": "difference in excitability", "setting": "[1]", "value": -1.36}, {"measurement": "difference in startle response", "setting": "[2]", "value": 2.31}, {"measurement": "difference in activity during first hour", "setting": "[3]", "value": -3.38}, {"measurement": "difference in habituation to acoustic stimuli", "setting": "[4]", "value": 1.43}, {"measurement": "difference", "setting": "[5]", "value": 5.24}]}, {"smiles": "N=C(N)NC(=O)c1nc(Cl)c(N)nc1N", "note": "[Amiloride (hydrochloride) (hydrate)]", "values": [{"measurement": "difference in excitability", "setting": "[1]", "value": 10.2}, {"measurement": "difference in startle response", "setting": "[2]", "value": -1.2}, {"measurement": "difference in activity during first hour", "setting": "[3]", "value": -3.37}, {"measurement": "difference in habituation to acoustic stimuli", "setting": "[4]", "value": 2.2}, {"measurement": "difference", "setting": "[5]", "value": 2.45}]}, {"smiles": "CN1C(=O)OC(C)(C)C1=O", "note": "[Trimethadione]", "values": [{"measurement": "difference in excitability", "setting": "[1]", "value": 6.43}, {"measurement": "difference in startle response", "setting": "[2]", "value": 11.1}, {"measurement": "difference in activity during first hour", "setting": "[3]", "value": -6}, {"measurement": "difference in habituation to acoustic stimuli", "setting": "[4]", "value": 3.86}, {"measurement": "difference", "setting": "[5]", "value": -0.0394}]}, {"smiles": "O=C(NC[C@H]1CN(c2ccc(N3CCOCC3=O)cc2)C(=O)O1)c1ccc(Cl)s1", "note": "[Rivaroxaban]", "values": [{"measurement": "difference in excitability", "setting": "[1]", "value": -1.52}, {"measurement": "difference in startle response", "setting": "[2]", "value": -3.86}, {"measurement": "difference in activity during first hour", "setting": "[3]", "value": -2.47}, {"measurement": "difference in habituation to acoustic stimuli", "setting": "[4]", "value": -4.56}, {"measurement": "difference", "setting": "[5]", "value": 1.67}]}, {"smiles": "O=C(C1CCCCC1)N1CC(=O)N2CCc3ccccc3C2C1", "note": "(stereo not given) [Praziquantel]", "values": [{"measurement": "difference in excitability", "setting": "[1]", "value": 27.3}, {"measurement": "difference in startle response", "setting": "[2]", "value": 13.2}, {"measurement": "difference in activity during first hour", "setting": "[3]", "value": -17.7}, {"measurement": "difference in habituation to acoustic stimuli", "setting": "[4]", "value": 11}, {"measurement": "difference", "setting": "[5]", "value": 10.4}]}, {"smiles": "Cc1cn([C@H]2C=C[C@@H](CO)O2)c(=O)[nH]c1=O", "note": "[Stavudine]", "values": [{"measurement": "difference in excitability", "setting": "[1]", "value": 7.17}, {"measurement": "difference in startle response", "setting": "[2]", "value": -2.71}, {"measurement": "difference in activity during first hour", "setting": "[3]", "value": -1.82}, {"measurement": "difference in habituation to acoustic stimuli", "setting": "[4]", "value": 5.47}, {"measurement": "difference", "setting": "[5]", "value": 4.85}]}, {"smiles": "Cn1nnc2c(C(N)=O)ncn2c1=O", "note": "[Temozolomide]", "values": [{"measurement": "difference in excitability", "setting": "[1]", "value": -3.41}, {"measurement": "difference in startle response", "setting": "[2]", "value": 0.671}, {"measurement": "difference in activity during first hour", "setting": "[3]", "value": -3.71}, {"measurement": "difference in habituation to acoustic stimuli", "setting": "[4]", "value": 1.66}, {"measurement": "difference", "setting": "[5]", "value": 5.77}]}, {"smiles": "CNC(=O)c1ccc(N2C(=S)N(c3cnc(C#N)c(C(F)(F)F)c3)C(=O)C23CCC3)cc1F", "values": [{"measurement": "difference in excitability", "setting": "[1]", "value": -1.56}, {"measurement": "difference in startle response", "setting": "[2]", "value": -1.13}, {"measurement": "difference in activity during first hour", "setting": "[3]", "value": 6.27}, {"measurement": "difference in habituation to acoustic stimuli", "setting": "[4]", "value": 0.499}, {"measurement": "difference", "setting": "[5]", "value": 11.9}]}, {"smiles": "CC(=O)c1ccc(S(=O)(=O)NC(=O)NC2CCCCC2)cc1", "note": "[Acetohexamide]", "values": [{"measurement": "difference in excitability", "setting": "[1]", "value": -0.755}, {"measurement": "difference in startle response", "setting": "[2]", "value": 2.86}, {"measurement": "difference in activity during first hour", "setting": "[3]", "value": -0.443}, {"measurement": "difference in habituation to acoustic stimuli", "setting": "[4]", "value": -3.12}, {"measurement": "difference", "setting": "[5]", "value": 2.21}]}, {"smiles": "C[N+](C)(C)CCOC(N)=O", "note": "[Carbamoylcholine (chloride)]", "values": [{"measurement": "difference in excitability", "setting": "[1]", "value": 2.95}, {"measurement": "difference in startle response", "setting": "[2]", "value": 2.73}, {"measurement": "difference in activity during first hour", "setting": "[3]", "value": -0.038}, {"measurement": "difference in habituation to acoustic stimuli", "setting": "[4]", "value": 1.09}, {"measurement": "difference", "setting": "[5]", "value": 1.31}]}, {"smiles": "CCOC(=O)[C@@](C)(N)Cc1ccc(O)c(O)c1", "note": "[Methyldopate]", "values": [{"measurement": "difference in excitability", "setting": "[1]", "value": 14.5}, {"measurement": "difference in startle response", "setting": "[2]", "value": 1.24}, {"measurement": "difference in activity during first hour", "setting": "[3]", "value": -2.29}, {"measurement": "difference in habituation to acoustic stimuli", "setting": "[4]", "value": -2.04}, {"measurement": "difference", "setting": "[5]", "value": -2.04}]}, {"smiles": "CCCCCC(=O)O[C@]1(C(C)=O)CC[C@H]2[C@@H]3CCC4=CC(=O)CC[C@]4(C)[C@H]3CC[C@@]21C", "note": "[Hydroxyprogesterone Caproate]", "values": [{"measurement": "difference in excitability", "setting": "[1]", "value": 5.64}, {"measurement": "difference in startle response", "setting": "[2]", "value": -9.54}, {"measurement": "difference in activity during first hour", "setting": "[3]", "value": -13.7}, {"measurement": "difference in habituation to acoustic stimuli", "setting": "[4]", "value": -9.28}, {"measurement": "difference", "setting": "[5]", "value": -15.8}]}, {"smiles": "C[C@@H](Oc1cc(-c2cnn(C3CCNCC3)c2)cnc1N)c1c(Cl)ccc(F)c1Cl", "note": "[(R)-Crizotinib]", "values": [{"measurement": "difference in excitability", "setting": "[1]", "value": 11.1}, {"measurement": "difference in startle response", "setting": "[2]", "value": -4.49}, {"measurement": "difference in activity during first hour", "setting": "[3]", "value": -3.18}, {"measurement": "difference in habituation to acoustic stimuli", "setting": "[4]", "value": 0.409}, {"measurement": "difference", "setting": "[5]", "value": -0.753}]}, {"smiles": "COc1ccccc1Oc1c(NS(=O)(=O)c2ccc(C(C)(C)C)cc2)nc(-c2ncccn2)nc1OCCO", "note": "[Bosentan]", "values": [{"measurement": "difference in excitability", "setting": "[1]", "value": 11.1}, {"measurement": "difference in startle response", "setting": "[2]", "value": -7.54}, {"measurement": "difference in activity during first hour", "setting": "[3]", "value": 2.38}, {"measurement": "difference in habituation to acoustic stimuli", "setting": "[4]", "value": 2.24}, {"measurement": "difference", "setting": "[5]", "value": -0.979}]}]}
